# Assay results as given in PubChem BioAssay (Tox21).
# Inconclusive results are not listed. A call without a number means that no potency is given here. The source made the active and inactive calls. Calls come from the whole dose curve; as a rule, active = well fitted activation curve with a large enough effect in the repeat runs; inconclusive = weak or mixed curves; inactive = no such curve, though single readings can be large or run the other way.
# Target: Nuclear receptor subfamily 1 group I member 2 (Homo sapiens) (UniProt O75469)
# Assay: CYP3A4 induction through human pregnane X receptor (PXR) by small molecules, qHTS assay (AID 1346984); note: nearly all actives have a fitted effect of over 40% in size
# Conditions: DPX-2 HepG2 PXR, CYP3A4-luciferin luminescence, 24 h; series mostly up to 46.1 µM
# Source text: National Center for Advancing Translational Sciences [NCATS]
# NIH Chemical Genomics Center [NCGC]
# U.S. Environmental Protection Agency [EPA]
# National Institutes of Environmental Health Sciences [NIEHS]
# National Toxicology Program [NTP]
# The Pregnane X receptor (PXR), a ligand activated nuclear receptor plays a critical role in the regulation of genes involved in drug metabolism and transporters. Activation of PXR is responsible for unwanted adverse drug reactions. PXR binds xenobiotics and when compounds interact with PXR enhances the expression of CYP3A genes. Identifying the compounds with the potential for PXR activation and CYP3A4 induction can be of importance in improving the efficacy of drugs with less toxicity and avoiding drug-drug interactions.
# DPX-2 (Puracyp, Inc.) cell lines, used for screening against human PXR activation has HepG2 cells co-transfected with a PXR response element and a luciferase construct containing CYP3A4 promoter. Increase in luciferase activity can be used to identify the compounds that cause the induction of CYP3A4.
# DPX-2 cells were dispensed at 2,000 cells per well in 5uL of assay medium into white, solid-bottom 1536-well plates using a Multidrop Combi dispenser (Thermo Scientific). The assay plates were incubated at 37C for 5hr before transferring 23nL of test compounds dissolved in DMSO and positive control via Pintool station (Wako). The assay plates were incubated at 37C for 24hr. After 24hr compound treatment, 1uL of 3uM (final concentration) P450 substrate (P450-Glo CYP3A4 screening system with Luciferin-IPA, Promega) was added by a Flying Reagent Dispenser (FRD, Aurora Discovery). The assay plates were incubated for 3hr at 37C. Then 5ul One-Glo assay reagent (Promega) was added to each plate by an FRD and following 30 min incubation at room temperature, luciferase activity was quantified on a ViewLux plate reader (Perkin Elmer).
# Potency is the fitted concentration of half-maximal effect.
row,Structure (SMILES),Potency
1,Nc1cc(Cl)c(NC2=NCCN2)c(Cl)c1,inactive
2,CNCC(=O)N[C@@H](CCCN=C(N)N)C(=O)N[C@H](C(=O)N[C@@H](Cc1ccc(O)cc1)C(=O)N[C@H](C(=O)N[C@@H](Cc1cnc[nH]1)C(=O)N1CCC[C@H]1C(=O)N[C@@H](C)C(=O)O)C(C)C)C(C)C,inactive
3,C[N+](C)(C)CCOP(=O)(O)OP(=O)([O-])OC[C@H]1O[C@@H](n2ccc(N)nc2=O)[C@H](O)[C@@H]1O,inactive
4,CC(CNC(=O)c1cccnc1)NC(=O)c1cccnc1 (stereo not given),inactive
5,C=C1[C@@H]2CC[C@@H](C2)C1(C)C,inactive
6,CCCCCCOC(=O)c1cccnc1,inactive
7,Cc1onc(-c2c(F)cccc2Cl)c1C(=O)N[C@@H]1C(=O)N2[C@@H]1SC(C)(C)[C@@H]2C(=O)O,inactive
8,CC(C)NCC1CCc2cc(CO)c([N+](=O)[O-])cc2N1 (stereo not given),inactive
9,C=N[C@@H](C(=O)N[C@@H]1C(=O)N2[C@@H]1SC(C)(C)[C@@H]2C(=O)O)c1ccccc1,inactive
10,NC(=O)[C@H]1O[C@@H](O)[C@H](O)[C@@H](O)[C@@H]1O,inactive
11,CCc1cn([C@H]2C[C@H](O)[C@@H](CO)O2)c(=O)[nH]c1=O,inactive
12,C=C(Nc1ccc(OCC)cc1)Nc1ccc(OCC)cc1,inactive
13,O=C(O)[C@H]1CN(C/C=C/P(=O)(O)O)CCN1,inactive
14,c1ccc2c(c1)OCC(CN1CCCCC1)O2 (stereo not given),inactive
15,CCN(CC)C(=O)[C@]1(c2ccccc2)C[C@@H]1CN,inactive
16,O=C(O)c1cc(=O)c2c3nc4ccccc4oc-3cc(=O)c2[nH]1,inactive
17,CC/C=C\C/C=C\C/C=C\C/C=C\C/C=C\CCCC(=O)O,inactive
18,CC(C)OC(=O)Nc1ccc2nc(-c3cscn3)[nH]c2c1,inactive
19,CO[C@H]1C[C@@H]2CC[C@@H](C)[C@@](O)(O2)C(=O)C(=O)N2CCCC[C@H]2C(=O)O[C@H]([C@H](C)C[C@@H]2CC[C@@H](O)[C@H](OC)C2)CC(=O)[C@H](C)C=C(C)[C@@H](O)[C@@H](OC)C(=O)[C@H](C)C[C@H](C)/C=C/C=CC=C1C,inactive
20,CCCCCCCCCC(=O)NO,inactive

row,Structure (SMILES),Potency
1,COC(=O)C[C@](O)(CCCC(C)(C)O)C(=O)O[C@@H]1C(OC)=CC23CCCN2CCc2cc4c(cc2[C@H]13)OCO4 (stereo not given in full),inactive
2,Nc1nc(/C(=C/CC(=O)O)C(=O)N[C@@H]2C(=O)N3C(C(=O)O)=CCS[C@H]23)cs1,inactive
3,COC1=C(OC)C(=O)C(C/C=C(\C)CC/C=C(\C)CC/C=C(\C)CC/C=C(\C)CC/C=C(\C)CC/C=C(\C)CC/C=C(\C)CC/C=C(\C)CC/C=C(\C)CCC=C(C)C)=C(C)C1=O,inactive
4,O=C1c2ccccc2CN2C(=O)c3ccccc3CN12,inactive
5,CC(=O)[C@]1(O)Cc2c(O)c3c(c(O)c2[C@@H](O[C@H]2C[C@H](N)[C@H](O)[C@H](C)O2)C1)C(=O)c1ccccc1C3=O,inactive
6,CC12CCC(C[N+](C)(CCC[N+](C)(C)C)C1)C2(C)C (stereo not given),inactive
7,CC(=O)Oc1cc(C(F)(F)F)ccc1C(=O)O,inactive
8,O=C(O)C[C@H](O)C[C@H](O)/C=C/c1c(C2CC2)nc2ccccc2c1-c1ccc(F)cc1,14.1 µM (active)
9,CC(C)=CCC/C(C)=C/CC/C(C)=C/CC/C=C(\C)CC/C=C(\C)CCC=C(C)C,inactive
10,O=C1c2ccccc2C(=O)C1c1ccc(F)cc1,inactive
11,CC1(C)S[C@@H]2[C@H](NC(=O)[C@@H](NC(=O)N3CCNC3=O)c3ccccc3)C(=O)N2[C@H]1C(=O)O,inactive
12,C=CC1=C(C(=O)O)N2C(=O)[C@@H](NC(=O)/C(=N/OCC(=O)O)c3csc(N)n3)[C@H]2SC1 (stereo in doubt),inactive
13,NCCO/C=C/[C@H](N)C(=O)O,inactive
14,CC(C)(Oc1ccc(C2CCCc3ccccc32)cc1)C(=O)O (stereo not given),inactive
15,NC(=O)c1cc[n+](CC2=C(C(=O)O)N3C(=O)[C@@H](NC(=O)C(c4ccccc4)S(=O)(=O)[O-])[C@H]3SC2)cc1 (stereo not given in full),inactive
16,COC(=O)C(CN)c1c[nH]c2ccc(OC)cc12 (stereo not given),inactive
17,CCC(NC(C)C)C(O)c1ccc(O)c(O)c1 (stereo not given),inactive
18,COC1[C@@H](O[C@@H]2O[C@H](C)[C@@H](O[C@H]3C[C@@](C)(O)[C@H](OC(=O)CC(C)C)[C@H](C)O3)[C@H](N(C)C)[C@H]2O)[C@@H](CC=O)C[C@@H](C)[C@@H](O)/C=C/C=C/C[C@@H](C)OC(=O)C[C@H]1OC(C)=O (stereo not given in full),inactive
19,CCc1ncnc2cc(OC)c(OC)cc12,inactive
20,CC1(C)S[C@@H]2[C@H](NC(=O)[C@H](N)c3ccc(O)cc3)C(=O)N2[C@H]1C(=O)O,inactive
